Assay [1] concerns the target Luciferin 4-monooxygenase (Photinus pyralis) (UniProt P08659). The assay is described as follows: qHTS assay to identify small molecule inhibitors of firefly luciferase (AID 1224835). Further: nearly all actives have a fitted effect of over 25% in size. Summed up:
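Inhibition of purified Photinus luciferase is measured by luminescence. Substrate levels (D-luciferin, ATP) sit at their KM values. Each compound is tested in a concentration series.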

The nature of assay [2]: qHTS assay to identify small molecule agonists of the constitutive androstane receptor (CAR) signaling pathway - cell viability counter screen (AID 1224836). Further: nearly all actives have a fitted effect of over 45% in size. Summed up: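 Using CellTiter-Fluor, viability of HepG2 cells harbouring hCAR and CYP2B6-2.2kb was measured following 23 h incubation with a 15-concentration compound series plus PK11195 (0.75 uM final).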
Assay [3] in a line: qHTS assay to identify small molecule antagonists of the constitutive androstane receptor (CAR) signaling pathway - cell viability counter screen (AID 1224837). Further: nearly all actives have a fitted effect of over 45% in size. Summed up:
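In quantitative HTS format, compounds at 15 concentrations were applied to HepG2 cells double-transfected with hCAR and CYP2B6-2.2kb under 50 nM CITCO stimulation; live-cell protease activity was read after 23 hr via CellTiter-Fluor.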
(In general: Quantitative high-throughput screening tests each substance at several concentrations.)

Assay [4] concerns the target Nuclear receptor subfamily 1 group I member 3 (Homo sapiens) (UniProt Q14994). Briefly: qHTS assay to identify small molecule antagonists of the constitutive androstane receptor (CAR) signaling pathway (AID 1224838). Further: nearly all actives have a fitted effect of over 40% in size. Further: potency means the concentration at half of the fitted maximal effect. The gist of the method: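 CITCO-stimulated (50 nM final) HepG2 cells stably transfected with hCAR and CYP2B6-2.2kb luciferase were exposed to compounds at 15 concentrations for 24 h at 37 C/5% CO2. A luciferase reagent was added and luminescence recorded after 30 min.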

Assay [5] has the same target. Briefly: qHTS assay to identify small molecule agonists of the constitutive androstane receptor (CAR) signaling pathway (AID 1224839).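 Further: HepG2 cells stably carrying human CAR and a CYP2B6 luciferase reporter; nearly all actives have a fitted effect of over 15% in size.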 The gist of the method:
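Double-stable HepG2 cells (hCAR, CYP2B6-2.2kb) seeded 4 h before compound addition. Exposure 24 h with 0.75 uM PK11195 final. Luciferase detected by ONE-Glo.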

Assay [6] is described as follows: qHTS assay to identify small molecule antagonists of the estrogen related receptor signaling pathway with the pleiotropic PPARgamma coactivator (PGC) from Tox21 10K library - cell viability counter screen (AID 1224840; active means well fitted cell-killing curve with a large enough effect in the repeat runs, not every such curve was filed as active; further: nearly all actives have a fitted effect of over 40% in size). The gist of the method:
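Viability counter screen, PGC/ERR cells: 17.5 h compound exposure at 37 C, CellTiter-Fluor fluorescence endpoint.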

In assay [7] the target is Thyrotropin receptor (Homo sapiens) (UniProt P16473). The assay is described as follows: qHTS assay to identify small molecule agonists of the thyroid stimulating hormone receptor (TSHR) signaling pathway (AID 1224843; calls by dose curve; further: nearly all actives have a fitted effect of over 45% in size). Summed up:
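Agonist activity read as cAMP rise via d2/cryptate HTRF competition, 1 h room-temperature detection, in HEK293 cells expressing TSHR. Fifteen-point titrations, each run in triplicate, with a 30 min room-temperature incubation beforehand.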

The nature of assay [8]: qHTS assay to identify small molecule agonists of the hypoxia (HIF-1) signaling pathway - cell viability counter screen (AID 1224844; calls by dose curve; further: nearly all actives have a fitted effect of over 50% in size). Summed up:
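Same wells as the HIF-1 reporter screen; ME-180 cells carrying HRE-bla, 17 hr treatment at 37C; CellTiter-Glo luminescence read after 30 min at room temperature.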

The nature of assay [9]: qHTS assay to identify small molecule agonists of the hypoxia (HIF-1) signaling pathway (AID 1224846; active means well fitted activation curve with a large enough effect in the signal ratio in the repeat runs, not every such curve was filed as active; the % refers to the signal ratio). The gist of the method:
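In ME-180 cells bearing an HRE-bla construct, 17 h treatment with DMSO-dissolved compounds at 37C was followed by CCF4-AM loading to quantify reporter induction.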

A short description of assay [10]: qHTS assay to identify small molecule agonists of H2AX - cell viability counter screen (AID 1224847; calls by dose curve; further: top concentration of the series differs between compounds; nearly all actives have a fitted effect of over 30% in size). The gist of the method:
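Quantitative HTS viability measurement: CHO-K1 wild-type cells in serum (10% FBS) medium, short 3 hr drug exposure at 37C with 0.76% DMSO, CellTiter-Glo luminescent detection.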

A short description of assay [11]: qHTS RealTime-Glo MT Cell Viability Assay in HepG2 cells - 24 hour (AID 1224867). Further: nearly all actives have a fitted effect of over 50% in size. The gist of the method: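 HepG2 cells (600/well) were dispensed with RealTime-Glo reagents, incubated 5 h at 37 °C, then treated with compounds in DMSO for up to 40 h. Nonlytic NanoLuc luminescence reflecting viable cells was read at each stated time point.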
A short description of assay [12]: qHTS RealTime-Glo MT Cell Viability Assay in HEK293 cells - 32 hour (AID 1224868). Further: nearly all actives have a fitted effect of over 50% in size. Further: potency means the concentration at half of the fitted maximal effect. The gist of the method: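 HEK293 cells seeded with NanoLuc/prosubstrate reagent, rested 5 h at 37 C, then dosed and kept at 37 C up to 40 h. Nonlytic real-time luminescence from viable cells read at 0, 8, 16, 24, 32 and 40 h.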
Assay [13] in a line: A CellTox Green Cytotoxicity Assay to monitor cytotoxicity in HEK293 cells - 0 hour (AID 1224869). Further: nearly all actives have a fitted effect of over 50% in size. Summed up: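 Homogeneous no-lysis format: HEK293 cell suspension mixed with CellTox Green reagent, seeded, incubated 5 h at 37 C/5% CO2, then dosed by pintool with compound in DMSO.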
Assay [14] is described as follows: qHTS RealTime-Glo MT Cell Viability Assay in HepG2 cells - 40 hour (AID 1224870). Further: nearly all actives have a fitted effect of over 50% in size. The gist of the method: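 Real-time viability: cells seeded at 600 per well together with NanoLuc and cell-permeant prosubstrate, compounds added after 5 h incubation. Luminescence tracked at 0, 8, 16, 24, 32 and 40 h of exposure.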
Assay [15] is described as follows: qHTS assay to identify small molecule antagonists of the estrogen related receptor signaling pathway with the pleiotropic PPARgamma coactivator (PGC) from Tox21 10K library (AID 1224841; call rule not given here). The gist of the method:
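In the PGC/ERR line, DMSO solutions of test chemicals are pin-delivered to 2,000 cells/well six hours after dispensing. Following eighteen hours' incubation, One-Glo reagent is added and luminescence recorded.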

The nature of assay [16]: qHTS assay to identify small molecule agonists of the estrogen related receptor signaling pathway with the pleiotropic PPARgamma coactivator (PGC) from Tox21 10K library (AID 1224842). Further: nearly all actives have a fitted effect of over 15% in size. The gist of the method:
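Luminescence from One-Glo (30 min, room temperature) measured after PGC/ERR cells had 18 h at 37 C with pinned compound (23 nL in DMSO). Cells had been seeded at 2,000 per well and pre-incubated 6 h.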

Assay [17] in a line: qHTS assay to identify small molecule agonists of H2AX (AID 1224845; active means well fitted activation curve with a large enough effect in the signal ratio in the repeat runs, not every such curve was filed as active; the % refers to the signal ratio). The gist of the method:
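Phospho-H2AX Ser139 measured by HTRF (ex 320 nm; em 665 and 620 nm) after 24 hr antibody incubation. Compounds, 15 concentrations, 0.76% DMSO, were applied to CHO-K1 cells for 3hr at 37C before lysis.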

The nature of assay [18]: qHTS assay to identify small molecule antagonists of the estrogen related receptor (ERR) signaling pathway from Tox21 library (AID 1224848). Further: nearly all actives have a fitted effect of over 50% in size. The gist of the method:
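Luciferase luminescence (ONE-Glo, 30 min room temperature) was the read-out. Cells of the NTP-supplied ERR line, 2,000 per well, were given 6 h at 37 C before compound addition in DMSO and 18 h exposure at 37 C.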

Assay [19] is described as follows: qHTS assay to identify small molecule agonists of the estrogen related receptor (ERR) signaling pathway from Tox21 library (AID 1224849; calls by dose curve; further: nearly all actives have a fitted effect of over 15% in size). Particulars: ERR reporter cell line, ONE-Glo luciferase, 18 h; at 92.4 µM (top of the series) unless noted. Summed up: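 Reporter cells (ERR, NTP source) treated with Tox21 10K compounds 18 h, 37 C. Readout: ONE-Glo luminescence, 30 min RT.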

A number with no mark means an inactive call. Inconclusive results are not listed. Calls of active or inactive are those of the source. Unless noted, the call rests on the fitted dose curve; in most records, active means well fitted curve in the direction sought with a large enough effect in the repeat runs; inconclusive means weak or mixed curves; inactive means no such curve, though single readings can be large; an effect the other way counts as inactive or inconclusive.
On the % scale 0 is the no-effect control and ±100 the full control effect.

Chain of Luciferin 4-monooxygenase (Photinus pyralis) (P08659 whole entry, looked up): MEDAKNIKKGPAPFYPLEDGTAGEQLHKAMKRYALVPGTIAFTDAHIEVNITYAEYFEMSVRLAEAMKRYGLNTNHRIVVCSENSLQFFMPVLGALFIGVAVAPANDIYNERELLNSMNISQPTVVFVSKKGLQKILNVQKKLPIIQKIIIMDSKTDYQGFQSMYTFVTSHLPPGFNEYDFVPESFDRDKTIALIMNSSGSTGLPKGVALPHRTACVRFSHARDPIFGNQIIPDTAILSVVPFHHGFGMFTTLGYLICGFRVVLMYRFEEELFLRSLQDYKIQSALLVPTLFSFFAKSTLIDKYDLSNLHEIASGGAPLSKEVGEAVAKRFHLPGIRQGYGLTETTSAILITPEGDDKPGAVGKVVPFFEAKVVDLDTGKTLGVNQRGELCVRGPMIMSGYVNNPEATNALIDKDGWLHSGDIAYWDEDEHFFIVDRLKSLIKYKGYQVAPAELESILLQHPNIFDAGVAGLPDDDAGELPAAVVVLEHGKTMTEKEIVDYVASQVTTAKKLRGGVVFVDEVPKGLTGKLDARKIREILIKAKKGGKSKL
Chain of Thyrotropin receptor (Homo sapiens) (P16473 whole entry, looked up): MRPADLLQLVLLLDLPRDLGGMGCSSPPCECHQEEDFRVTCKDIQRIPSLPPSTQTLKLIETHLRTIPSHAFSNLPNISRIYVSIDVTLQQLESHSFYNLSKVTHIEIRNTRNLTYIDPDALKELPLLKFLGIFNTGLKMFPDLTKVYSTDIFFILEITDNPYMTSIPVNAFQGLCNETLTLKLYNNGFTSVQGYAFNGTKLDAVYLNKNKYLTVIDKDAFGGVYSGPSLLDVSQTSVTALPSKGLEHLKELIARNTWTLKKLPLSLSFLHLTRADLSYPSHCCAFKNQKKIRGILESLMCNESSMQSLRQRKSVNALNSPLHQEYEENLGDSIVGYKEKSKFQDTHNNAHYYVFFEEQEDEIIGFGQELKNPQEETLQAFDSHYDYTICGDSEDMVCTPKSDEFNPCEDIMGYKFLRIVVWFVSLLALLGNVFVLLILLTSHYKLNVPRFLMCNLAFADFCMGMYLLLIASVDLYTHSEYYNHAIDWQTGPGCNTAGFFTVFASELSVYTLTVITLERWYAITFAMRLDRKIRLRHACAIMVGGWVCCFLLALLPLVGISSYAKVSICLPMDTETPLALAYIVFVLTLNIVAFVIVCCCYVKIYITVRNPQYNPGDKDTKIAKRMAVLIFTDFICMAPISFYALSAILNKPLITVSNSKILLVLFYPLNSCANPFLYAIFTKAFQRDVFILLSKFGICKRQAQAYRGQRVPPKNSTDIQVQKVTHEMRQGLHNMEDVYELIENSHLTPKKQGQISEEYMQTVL
Chain of Nuclear receptor subfamily 1 group I member 3 (Homo sapiens) (Q14994 whole entry, looked up): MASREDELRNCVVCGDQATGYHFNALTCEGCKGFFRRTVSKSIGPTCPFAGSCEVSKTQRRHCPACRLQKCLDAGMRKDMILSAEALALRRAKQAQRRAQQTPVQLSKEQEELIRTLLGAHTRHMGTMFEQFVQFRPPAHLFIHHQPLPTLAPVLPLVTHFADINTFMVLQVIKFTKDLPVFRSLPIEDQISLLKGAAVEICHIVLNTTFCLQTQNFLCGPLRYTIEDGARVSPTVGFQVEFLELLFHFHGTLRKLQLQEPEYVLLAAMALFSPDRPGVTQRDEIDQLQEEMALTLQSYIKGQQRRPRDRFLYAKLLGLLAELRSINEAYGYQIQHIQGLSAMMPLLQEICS

As to `CCCCOC(=O)CCS`, the Potency result in assay [1], in assay [2], in assay [3], in assay [5], in assay [6] and in [7] was “inactive” throughout. Also, the Potency entry in [8], in [10], in assay [11], in [12], in assay [13] and in assay [14] was “inactive” each time. Also, the Potency in assay [4] was 24.3 µM (active). Further, the compound was called inactive in assay [9].
In the case of `CCOC(=O)c1ccccc1OC`, the Potency entry in assay [1], in assay [2], in [3], in assay [4], in assay [5] and in [6] was “inactive” in each case. Moreover, the Potency result in assay [15], in assay [16], in assay [7], in [8], in [17] and in assay [18] was “inactive” each time. Moreover, the Potency entry in assay [11], in assay [12], in [13] and in [14] was “inactive” each time. Moreover, the result in assay [9] was inactive. The activity change, positive = activation in [19] was -0.575%.
On to `CC(C)(CCl)c1ccccc1`, for which the Potency entry in assay [1], in assay [2], in assay [3], in assay [4], in assay [5] and in assay [7] was “inactive” in each case. Also, the Potency result in assay [8], in [17], in assay [10], in assay [12], in assay [13] and in assay [14] was “inactive” in each case. Further, the call in assay [9] was inactive.
Take `C[C@@H]1C[C@H]2[C@@H]3CCC4=CC(=O)C=C[C@]4(C)[C@@]3(F)[C@@H](O)C[C@]2(C)[C@H]1C(=O)CO`: the Potency result in assay [1], in assay [2], in [3], in [4], in assay [5] and in assay [6] was “inactive” throughout. The Potency entry in assay [7], in assay [17], in assay [10], in assay [11], in [12] and in [13] was “inactive” in each case. In assay [14], the Potency result is “inactive”.
For `Nc1c(I)cc(I)c(C(=O)N(CCC(=O)O)c2ccccc2)c1I`, the Potency entry in [1], in [2], in assay [3], in assay [4], in assay [5] and in [6] was “inactive” in each case. The Potency result in assay [10], in [11], in assay [12], in [13] and in assay [14] was “inactive” throughout. Also, in assay [9], the compound was called inactive.
As for `Cc1occc1C(=O)Nc1ccc(C(=O)N2CCC(F)(F)/C(=C\C(=O)N3CCC(N4CCCCC4)CC3)c3ccccc32)cc1`, the Potency result in assay [1], in assay [2], in [3], in assay [4], in assay [5] and in assay [16] was “inactive” each time. Besides, the Potency result in [7], in assay [8], in [17], in assay [10], in [18] and in assay [11] was “inactive” throughout. Besides, the Potency result in assay [13] and in [14] was “inactive” each time. Further, the result in [9] was inactive. In addition, the activity change, positive = activation in assay [19] is -12.3% [at 42.5 µM]. For the same compound, the Potency in assay [12] is 10.8 µM (active).
With `O=Cc1c(Cl)cccc1Cl`, the Potency entry in [1], in assay [2], in assay [3], in [4], in assay [5] and in assay [15] was “inactive” in each case. For the same compound, the Potency entry in [16], in assay [7], in [8], in assay [17], in assay [10] and in assay [18] was “inactive” each time. Further, the Potency entry in assay [11], in assay [12], in assay [13] and in [14] was “inactive” in each case. In assay [9], the outcome was inactive. For the same compound, in assay [19], the activity change, positive = activation was 3.9%.

(Values after PubChem BioAssay (Tox21).)
